Test results reported in the supplement of paper PMC10681739.
Over roughly 4,000 sequences, “arbitrary fluorescence units” has its median near 830; the highest 2% begin near 6,500. Shown is part of a subset that was picked to be rich in the highest values.

These sequences were tested against RUNX1 (UniProt Q01196) (assay: RUNX1 binding intensity (PBM fluorescence), RUNX1 alone (arbitrary fluorescence units); higher = stronger binding). Conditions: RUNX1 concentration 2 nM; ETS1 concentration 0 nM.
Procedure: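 gcPBM on 36-bp genomic-derived probes (partner site mutated) containing one RUNX1 site and no ETS1 site. Recombinant human RUNX1 (2 nM) was incubated alone or with ETS1 (25 nM) and detected by anti-RUNX1 antibody fluorescence. Values are medians over 4 replicate spots (not normalised). The probes sit in constant array flanks that are not printed.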

RUNX1, sequence (Q01196 whole entry): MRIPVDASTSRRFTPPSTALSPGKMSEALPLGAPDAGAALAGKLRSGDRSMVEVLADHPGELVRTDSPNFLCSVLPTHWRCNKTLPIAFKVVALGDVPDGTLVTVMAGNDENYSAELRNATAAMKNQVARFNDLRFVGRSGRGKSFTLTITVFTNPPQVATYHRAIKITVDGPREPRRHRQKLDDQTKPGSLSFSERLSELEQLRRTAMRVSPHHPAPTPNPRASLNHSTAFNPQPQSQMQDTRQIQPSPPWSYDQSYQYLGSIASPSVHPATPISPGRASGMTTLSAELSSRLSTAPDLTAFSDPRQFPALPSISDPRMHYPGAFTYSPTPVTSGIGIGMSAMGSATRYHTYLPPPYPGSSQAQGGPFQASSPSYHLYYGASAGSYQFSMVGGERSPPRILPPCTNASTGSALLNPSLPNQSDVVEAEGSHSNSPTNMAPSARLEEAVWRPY

Sequence | RUNX1 binding intensity
GAGGTGGTCAGAGCCTCCCTTGACATGAAACAAGAA | 724
TTGGCCTCGCCGGGACCCCTTGCACCGCGGACACAG | 776
ACGTCATCCCGCAGGGCTGGCGCGCCCGGCGCAGTC | 779
TTTATCCTTATTTGCTGGCTTCGCCCACAAGCACAG | 1010
GGTCTGCGGCGCGCGGGATGCTGGGCAATGTAGTTT | 784
CTGTGGGTTCGGCAGTAAACTCTGACCTCCTATTTA | 892
TGATCAGGCAGGAGAAGCGCAGAGGTGGACCCGCAA | 751
ACAGACAGCAGCCTGAGCTCGTGGTTAGAACACCCT | 796
CACCCGAACTGAAACACCTGCGGCTGAGGGGAGGGG | 1030
GTAGGGGAGGGACCGCAGGGAGGCGGCAGTCCTTGT | 931
CATGACCTCCTCGCACAAGAATGCGGGGGTGGGGGT | 1050
ACGCCGCGCATACGCGCTTTACGGCGGCCGCAAAAT | 801
CTGCCATGAAGGGTTCTGGTTTGAGGTCTCCTCTTA | 741
ATAACTTGCGGCAAATGCTGGAGGCAGTACCGCCTT | 840
GGCATCCCCTTGCGGCCATCACTTTCTATGCCCTCA | 1250
AGTATACTGTGGTGAGAAACTGCCTGCCATACCAGC | 824
CAGGCTGCTTCAGGCGCGCGGCAGAGCGGTCAGAGC | 716
CTTGCCACACTGCCTCTTGTTTTGAACCACTATATT | 2040
CCTTAGCACAGACCACCATCTACGGGAATTCCTAAG | 912
GACCACCTCCTTTCTGTGTTTTGTGGTTTCACAACT | 2680
GAGGAGGAGGTGCGCTGGCTGTTCTGCTGCGGGCCG | 704
GGCTGGAAAGGGTCTTGAGAGGAGGTGGTTGCCTTA | 705
CACTTGGTCTTGCTGCCCTTGTGGCCCTAACACCCT | 841
CTGTGCGGTCATGTGACGGAGGCCTGAAGGCAGGTC | 1410
TAGGGGGGCGCGGTGAGCCCCGGCGGGAATCGAAGC | 716
ATCTTGTTCAGGCTCAAAGGGAAACCGCTGCTTTTC | 914

Sequence | RUNX1 binding intensity
CTTGTTCTATCTCCTGTTTGTGGTGAGTGACTGTCT | 1370
GCACACAGTGCGGTTGGCTTCCAGCTTCATGTTGGC | 1470
GCCCCTGATAGCGTCCTCACCATCCCCACAGCGCCT | 1100
AACCCCTTGCACCGCGGACACAGCTTCTTCTTCCCC | 1080
CGAGTCAGCAAATCACAGCTCTGCGGGTGGGCTCCT | 739
CGTCCCCGCAAAGCCGCGGCAGAAACTCCCGGCGGT | 1270
CGAGCCGCCTTGCTCCCCGGCCCACAGCCCAGCACT | 889
CGACTGGAACCACTCTGAGGCGCTGCCGCAGACACC | 1040
GACGTAAGCCGAGAGGCTCCCGTAAGCGGTCTTGAG | 733
AAGAAAGGTTCCAGCCTGCGCCCTGCTACCGCGGCG | 738
GGCGGGAGAGGAGGCCGGGCGGCCGCAGCTGCCTGT | 669
TGGGACCGCTAATCGGAGAGGGTGCGCAAACGCTGG | 658
GGGCTTACGGCTGAACCCATGGCTGCGGGCTGTGCT | 704
CAGCATGTGGGTGCACACACCGATTCCTTAGAGGTT | 811
TGCGCCGGGAGTGCATGAGCTGCCGATGTGGTGCTT | 697
CTCATAACCGCTAACTCAACCTCTAACATTTGCTGT | 3220
CTCTGGCAGGGAGCTCTGAGGGCTAAACCACAAAAA | 1560
CCGCTGCGGCTGCGCGCTACGTCACTACGTTCGGCG | 768
CTTGTAGTCAGGTGGTTGGGCAGGGTGTTTCTCATG | 807
CAGAACGGTCCCTGGAACACTGCGGTTCCCGCCTGG | 874
TGGGGTGTCCGAGCCGCCCCCGAACCGCGCACCCGA | 796
CAGGCTGCTGTGGCTACTGCAGCACTGCCTCCCGCT | 741
AGACTAGAGGCGGTTGTGTGAGTCAGAAAGAGGGGC | 724
TCCGCTTCTGTGGTCTGATCTTGCTGGGGCTGAACC | 1090
GCCGCGGTGCCTGCCGGGACAGCGAGTTCAGCCGGG | 738
GGAGGCTGTGGTGAGGAAAGAGGAGGTGACACTCCT | 883

Sequence | RUNX1 binding intensity
GGGGACGAAGCGGTCTCGGTTCAGCCCGGCTGGGAG | 692
CAGTCGCCAGAAACCACAGCACTTCGGCCTGCTTCA | 1480
TGTCTGAGGTTTCTCTGTGAACATGAAGCTGAGAAC | 790
CCCCACATACGGGGGCCGGGGCCGGGCTGTGGGCTT | 755
GGGCAGGCCGTATGTGGGAGACCACAAAGCCCAAGG | 787
GAGCGCGGCACTCGCCACGGTAAGGATTACCACAGG | 742
ACCTCCACCACAAAGAACAAAAAACGAAGGATAAAA | 1520
CTGGCCGTGGCGTACGGGAGCTGTGGGGCCGTCCCC | 728
CAGGGGGCCCCACATGCCGCTCTTGCTGCCCAGGTC | 798
GGGGCAGTGGTCACAGGAGGATCTTGCTGGAGTCAT | 697
TATTCAGCAGCAAAGGAGAGAGTCTGTGGTATCTGC | 708
CGTTTACTGTCTGGGACTGCGCCCACGCGGTCACGT | 871
TAAGGCTGTGTGGCTTCCAGATCAAAAACCGCAAAA | 8380
GCTCTGGCCGAAGATGTCCCTGCGGTGCAGCTGCCG | 796
CCTCTCTGTGGTTCTGCCTGGAATACGCAAGGCAGG | 1050
TCACAATCGCCCACAAAGACAGCAAGTAACTGTCAG | 892
AGGGTTTGTGGGACCTGGTGACTCACGGGATCTGGG | 703
TCAAAGCTGCGGGGTTTCATTGCCTGTTCCTGAACA | 693
GACCTTCACCCACAAGAACCACCTCCTCTCAGTAAA | 1950
GTATGGGAGGTGATCTGGCTGCAAACCGCAAGAGAG | 8250
CCGGGGTAAACCACGACACGACTCCCTGCCGTGTGG | 886
AGGCTCATTGCCTGTTTTCATGTGGTTTAGAGAAAA | 1030
GACAAGCCATGTGGTTGCTGGCAGGCAATCTCAGTC | 1430
CTGACAGCCTCCGCACAAAGCGCGGTCTATTTCTCC | 918
TCCACAATTCCCAGGAGTCTCTGCGGCCGCGCGGAG | 830
GCTGCGGCGGCGGCGAAGAGACAACCTCCGCTGGAA | 793

Sequence | RUNX1 binding intensity
TCGCTTACGGTGTCGGTTACAGACTGTGGTTGCCAT | 812
GACTCGCTCTGCGGCCCCACGCAGGGAGCCTCCTTG | 905
ACCCCGAAAGTGTGGGCGCGGCTGCGGTTTAACCCG | 7200
GGGGGGGTGCGGTCCTGGTCGGGAGGAGGTGGAGAG | 869
CAACGCTTGCCGACCGCCAGCAGGAGGTGGTGGGCG | 755
CCGAGAAGTGGAACCGCCAGGCGGAGGGGGCGGAGT | 767
CCAGCCGTAAGCCCCGCCCCCTAGAGGCACCGCGGA | 882
GACAGTTTTCGGGCCTAGTTTGCGGCTGCTCCTGCC | 891
CTTGTGGCTCCTTTCCACCCGCCCCGTAAGCCGGCC | 930
CTCTCCAGACCGCGCATTTTGGGTCTCGGAGGAGGT | 735
GGGATCCTTCAGCTCCGGGTTAACCCCGACCGCGCC | 697
CACTCCCCTCCCGCGGTCACACTTCAGGCGGCCACC | 1460
CCCCTCAATTCCCTCAACCCTTCCCACAAACTGGGA | 1730
ACTGTGCGTTGAGGTCGTCCGCCATCTGCTGCAGCT | 745
CACCCCGCCTCTGCGGGACCACTTCAGGCGCCTTCT | 876
CCTAGAACCGTAAGAGAAAGGGGCTGCGGTGCAGCA | 745
AGGCTTTCTGTTTTATCTCGTGTGTGTGGTGCACCA | 886
GCAGAAACAGAAAGAGACAGGGCTGACCGCAGCAGG | 1360
TTAACTCCACAGAAGAATAAACCACCACCGCTCACC | 1060
CAGTCAGACGGGAGCCCGGCTTCTGTGGTGCCTGCC | 696
GGCACGAAAGAGCTGATGCATTTCAACCGCAGCCTG | 1160
CTCGGGATTTGTGGTCCACCCGGCTGAACTCGCGGC | 788
GCTGAGTGCGGGTGGCCTGGGCCGAAGGCTCAGCGG | 724
ACACCTCAGCAAGTGGCAGAGACCACAACAAGTCAG | 952
AACTAGTTCGTTCCTTATGCGGCCCAGGGCTCCACC | 893
AGGCTGTTGTGGGTTGCGCCGCTTCGGAGGTGGGAG | 846

Sequence | RUNX1 binding intensity
ACCCCAAGCCCACAAACCCACCTGAAGGAACCAACT | 1200
TCTGGGAGATGGAGTTCACAGCGCTGCGGGGCCGGA | 674
GTGGCGCGGTGGGGCGCGGACCCGAAACTGCCAAGT | 706
GCTTTGCAGTGTCCTCTATGGAACACCACACACAGT | 809
GACATGTGGCTATTTTGGGCAATTGCCTGAGGAGGC | 720
TCCCTCCTTGCGCTCTGGTTTTGTGGTTGCTTGCTG | 1120
CCGCTTACGGCCTTCGCCCGGCTTACCCGCGTCGCA | 1030
CTCCTGCGGCGACACGCCTAGCAGACGGCGCAAGGC | 773
TCCACAGCCGGTTTCGGCCGGTTCCCACAAGCCCCT | 909
AGCGCCTTACCCGCGGCACACCCATTTGCTGACCCC | 1120
ACCCACTTGCTGTTAGAGCATCTTTGCAACCACAGG | 729
TGGCCCCGGGGCCCCACAACGGCTTCATGTGTCCCG | 693
ATGCCAAGGGACCTCCCTCCACAACCGCCCCCAGCT | 930
GGGCTTGACCGCCATGTTTGAAGCGGGCGCAAAAAA | 758
TCCAAGGCGCAAAAAACCCGCCCTAAACCGCACCCC | 1630
TCGGGAGGTGGCATGCTGACTCACCTGTGGCTTGTT | 797
GGCTTACGGCGGGGTACCCTCCTCTGTGGGCGGGGC | 715
AAGTTCGCAACCGCCAAGAGGGGAGACGGGCTGCGC | 764
ACGCCCGCTGACCACACTGGCGACGTCCCTCTCTGT | 1400
ACGAGGTTTCGTGCAGGCTCCAGCCGAGACCACATC | 744
TACGACTTCAAGGCGGTCAACATCCAGGGCAAACTG | 730
AAAACCACATTGCCTGTGCTGCAGGCTGGAAAGCTG | 879
CATTGTGGGCGCTGTAGTCCAGCTGGAACCTGTTTG | 760
TGGCTACCCGAAAGGCGCGTTGGCTGCGGCTACGCA | 733
CCACACGGCAGGGAGTCGTGTCGTGGTTTACCCCGG | 752
AAAACGCGCAAATACGGTGGCTGCGGCCCGCGGGCA | 693
